Results reported in PubChem BioAssay (NCI).
Compounds without any hit were thinned out: in the full panel of roughly 83,000, 20% have a hit.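 Results are percent growth after 48 hours of single-concentration exposure. 100 means growth as in untreated cells, lower positive values show inhibition; negative values down to -100 show cell death.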 Unmarked numbers belong to inactive results. Activity calls are given as the source filed them. The calls were made as follows: active = growth percent below 10; inactive = the rest.

Key:
Assay in all cases: NCI-60 one-dose screen, 48 h (100 = growth as untreated, 0 = no growth, -100 = all killed)
T-47D breast = settings: 10 µM
BT-549 breast = settings: 10 µM unless noted
MDA-MB-435 melanoma = settings: 10 µM unless noted
SW-620 colon = settings: 10 µM unless noted
MCF7 breast = settings: 10 µM unless noted
HCT-116 colon = settings: 10 µM unless noted
KM12 colon = settings: 10 µM unless noted
HCC-2998 colon = settings: 10 µM unless noted

| SMILES | growth (T-47D breast) | growth (BT-549 breast) | growth (MDA-MB-435 melanoma) | growth (SW-620 colon) | growth (MCF7 breast) | growth (HCT-116 colon) | growth (KM12 colon) | growth (HCC-2998 colon) |
| --- | --- | --- | --- | --- | --- | --- | --- | --- |
| CCC(=O)Nc1nnc(Cc2ccc(OC)c(OC)c2)s1 | -18.7% (active) | -66.8% (active) | -52% (active) | 33.8% | 15.1% | -68.2% (active) | 36.3% | – |
| O=C(O)c1ccccc1Oc1cc(-c2ccco2)nc(OCCBr)n1 | 101% | 92.1% | 101% | 105% | 101% | 96.5% | 95.6% | – |
| Cl.Fc1c[c-]c(-c2ccccn2)c(F)c1.[Pt].c1ccc([PH+](CC[PH+](c2ccccc2)c2ccccc2)c2ccccc2)cc1 | -65.2% (active) | -69.2% (active) | -91.9% (active) | -88.8% (active) | -74.7% (active) | -90.4% (active) | -89.1% (active) | – |
| CCCOC(=O)c1ccc2c(c1)[N+](=O)C(C(=O)c1ccccc1)=C(C(F)(F)F)[N+]2=O | -83.2% (active) | -83.9% (active) | -89.5% (active) | -82.5% (active) | -69.7% (active) | -73% (active) | -81.6% (active) | – |
| Cc1nc2nc(C(F)(F)F)[nH]c2nc1C | 104% | 100% | 112% | 114% | 95.2% | 101% | 105% | – |
| CC(C)OC1=C(Cl)C(=O)c2ccccc2C1=O | -24.6% (active) | 59.7% | 97.3% | 56.6% | 73.2% | 39.4% | 41.2% | – |
| COc1ccc(C(=O)COc2cccc(/C=C3\CSc4ccc(C)cc4C3=O)c2)cc1 | 79.7% | 108% | 69.5% | -21.5% (active) | 30.9% | 53.1% | 79.6% | – |
| O=C1c2ccccc2-c2nnc(-c3ccc(Br)cc3)cc21 | 52.7% | 71.5% | -69.1% (active) | 73.3% | 14.8% | 1.98% (active) | 64% | – |
| CC(=O)N(CC(O)CO)c1c(I)c(C(=O)NCCO)c(I)c(C(=O)NCC(O)CO)c1I (stereo not drawn) | 101% | 94.3% | 105% | 109% | 104% | 97% | 103% | – |
| COc1cc(-c2ccc3cc(OC)c(OC)c(OC)c3c2)cc(OC)c1OC | 50.7% | 72.2% | -16.7% (active) | 47.3% | 49.4% | 54.1% | 37.5% | – |
| Cc1cc(=O)[nH]n1-c1cc(Cl)ccc1N | 105% | 87.1% | 111% | 113% | 101% | 95.6% | 119% | – |
| N#CCCN1CCN(CCC#N)C1=S | 108% | 99.6% | 106% | 101% | 101% | 101% | 109% | – |
| CCN1CCN(C(=S)SCC(=O)Nc2nc3ccc(OC)cc3s2)CC1 | 86.6% | 89.5% | 107% | 110% | 96.3% | 95.8% | 90.6% | – |
| CC(C)(C)[Si](C)(C)OC1[C@@H](O[Si](C)(C)C(C)(C)C)[C@@H](CNC(=O)NC(=O)C(F)(F)F)O[C@H]1n1cnc2c(NC(=O)Nc3ccccc3)ncnc21 (stereo partly drawn) | 85.5% | 96% | -4.83% (active) | 71.2% | 48.3% | 57.2% | 24% | – |
| COc1ccc(/C=C(\C#N)c2ccc(OC)cc2)cc1 | 47.4% | 95% | 2.31% (active) | 38.6% | 36.8% | 55.4% | 28.4% | – |
| O=[N+]([O-])c1ccc(O)c2ncccc12 | 30.4% | 55.2% | 43.8% | 32.6% | 35.2% | 17.1% | 35.5% | – |
| N#CC1=C(N)Oc2cc(N)ccc2C1c1ccc(F)cc1 (stereo not drawn) | 96.6% | 69.2% | -21.9% (active) | 46.8% | 64.1% | 78.4% | 49.7% | – |
| NC(=O)c1nc2c([nH]c1=O)CCCC2 | 92.7% | 115% | 113% | 101% | 98.7% | 109% | 98.8% | – |
| Oc1ccccc1/C=N/Nc1nc2ccccc2s1 | 37.8% | 51.4% | 56.9% | 50.1% | 20.2% | 41.2% | 22.1% | – |
| O=[N+]([O-])c1cc2c(cc1Br)-c1ccccc1C2 | 14.9% | 76.8% | 94.7% | 83.6% | 3.07% (active) | 84% | 58.5% | – |
| COC(=O)c1c2c(c(C)[n+]([O-])c1C)C(=O)C(NCc1ccc(O)cc1)=CC2=O | -7.43% (active) | 34.5% | -96.5% (active) | -3.33% (active) | -63.4% (active) | -6.79% (active) | 2.07% (active) | – |
| O=C1C(N2CCOCC2)=Cc2cccc3cccc1c23 | 86.6% | 109% | 102% | 98.3% | 66.2% | 94.7% | 95.8% | – |
| CN1CCC(OC2c3ccccc3CCc3ccccc32)CC1 | 94.9% | 90.7% | 95.5% | 95.1% | 90.5% | 98.4% | 102% | – |
| COc1cccc(C2CC(=O)Nc3cc4c(cc32)CCC4)c1OC (stereo not drawn) | 57.1% | 62.3% | -56.5% (active) | 29.3% | 29.3% | 57.7% | 28.5% | – |
| COC(=O)CCC(=O)c1ccccc1 | 102% | 107% | 96.9% | 106% | 96.1% | 108% | 110% | – |
| O=C(Nc1ccc(Cl)c(Cl)c1)OCn1ncc2ccc([N+](=O)[O-])cc21 | 80% | 78.5% | 94.3% | 106% | – | 80.7% | 86.2% | 93.8% |
| Cc1nc2cc(Nc3nc(Nc4ccc(F)cc4)nc(N4CCCC4)n3)ccc2n1Cc1ccccc1 | -31.3% (active) | -14% (active) | -74.2% (active) | -53.8% (active) | – | -79.3% (active) | -73.4% (active) | – |
